Measured values reported in the supplement of paper PMC10849652.
About 7,900 targets were measured; listed, in parts, are those with a hit and a random draw of the rest. About 0.6% of all pairs of compound and target were hits. Unmarked numbers belong to inactive results.

What was measured:
Assay in all cases: log2 fold change, soluble protein after heating vs DMSO (PISA); higher = thermal stabilisation; K562 cells, 10 uM, 30 min; active = over 0.2 and 3.5 SD of the protein, either way, in both replicates (recomputed)
[1] = compound: CC[C@@H]1C(=O)N(C)c2cnc(Nc3ccc(C(=O)NC4CCN(C)CC4)cc3OC)nc2N1C1CCCC1
Method in brief: (§1)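 K562 cells at 2×10^6 cells/mL were treated for 30 min with 10 μM compound, and aliquots were heated for 3 min over 48°C-58°C before pooling. Extraction used PBS with 0.5% NP-40 at 4°C, and soluble protein was the supernatant after 21,000xg for 90 min, measured by TMTpro 16plex LC-MS/MS with channel sums equalised. Thermal stability values, relative to control samples and from duplicates, are log2 fold changes.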

volasertib = compound: CC[C@@H]1C(=O)N(C)c2cnc(Nc3ccc(C(=O)N[C@H]4CC[C@H](N5CCN(CC6CC6)CC5)CC4)cc3OC)nc2N1C(C)C [volasertib]
Method in brief: as §1

[2] = compound: CC[C@H](C)N1C=C(C2=C(C=C(C=C21)C3=CN=C(C=C3)N4CCNCC4)C(=O)NCC5=C(C=C(NC5=O)C)C)C
Method in brief: as §1

epoxomicin = compound: CC[C@H](C)[C@@H](C(=O)N[C@@H]([C@@H](C)O)C(=O)N[C@@H](CC(C)C)C(=O)[C@]1(CO1)C)NC(=O)[C@H]([C@@H](C)CC)N(C)C(=O)C [epoxomicin]
Method in brief: as §1

[3] = compound: CCn1c(C(=O)N(C2CC2)C2CC2)cc2c3c(ncn3C)c(Nc3cc(C)n(C)n3)nc21
Method in brief: as §1

[4] = compound: CCn1cc(-c2ccnc3[nH]c(-c4cccc(CN(C)C)c4)cc23)c(-c2ccc(NC(=O)N(C)C)cc2)n1
Method in brief: as §1

[5] = compound: CN(C)CC(=O)Nc1ccc2[nH]c(=O)c3ccccc3c2c1
Method in brief: as §1

rosiglitazone = compound: CN(CCOC1=CC=C(C=C1)C[C@H]2C(=O)NC(=O)S2)C3=CC=CC=N3 (racemic) [rosiglitazone]
Method in brief: as §1

[6] = compound: CN1C2=C(C3=C1C(=O)N(N=C3)CC4=CC(=CC=C4)N)SC(=C2)S(=O)C
Method in brief: as §1

[7] = compound: CN1CCC(CNc2ccc3ncc(-c4cccc(OC(F)(F)F)c4)n3n2)CC1
Method in brief: as §1

saracatinib = compound: CN1CCN(CCOc2cc(OC3CCOCC3)c3c(Nc4c(Cl)ccc5c4OCO5)ncnc3c2)CC1 [saracatinib]
Method in brief: as §1

sotrastaurin = compound: CN1CCN(c2nc(C3=C(c4c[nH]c5ccccc45)C(=O)NC3=O)c3ccccc3n2)CC1 [sotrastaurin]
Method in brief: as §1

alvocidib = compound: CN1CC[C@H](c2c(O)cc(O)c3c(=O)cc(-c4ccccc4Cl)oc23)[C@H](O)C1 [alvocidib]
Method in brief: as §1

Tubastatin A = compound: CN1CCc2c(c3ccccc3n2Cc2ccc(C(=O)NO)cc2)C1 [Tubastatin A]
Method in brief: as §1

[8] = compound: CNC(=O)C1=CC=CC=C1NC2=NC(=NC=C2Cl)NC3=C(C=C(C=C3)N4CCOCC4)OC
Method in brief: as §1

defactinib = compound: CNC(=O)c1ccc(Nc2ncc(C(F)(F)F)c(NCc3nccnc3N(C)S(C)(=O)=O)n2)cc1 [defactinib]
Method in brief: as §1

rucaparib = compound: CNCc1ccc(-c2[nH]c3cc(F)cc4c3c2CCNC4=O)cc1 [rucaparib]
Method in brief: as §1

[9] = compound: CNc1nc(-c2ccc3c(N)n[nH]c3c2)cc(N2C[C@@H](C(=O)NC3CCCCC3)CC[C@H]2C)n1
Method in brief: as §1

encorafenib = compound: COC(=O)N[C@@H](C)CNc1nccc(-c2cn(C(C)C)nc2-c2cc(Cl)cc(NS(C)(=O)=O)c2F)n1 [encorafenib]
Method in brief: as §1

[10] = compound: COC(=O)[C@H](CCSC)NC(=O)C1=C(C=C(C=C1)NC[C@H](CS)N)C2=CC=CC=C2
Method in brief: as §1

Sequence of UniProt O00148 (O00148 whole entry, looked up): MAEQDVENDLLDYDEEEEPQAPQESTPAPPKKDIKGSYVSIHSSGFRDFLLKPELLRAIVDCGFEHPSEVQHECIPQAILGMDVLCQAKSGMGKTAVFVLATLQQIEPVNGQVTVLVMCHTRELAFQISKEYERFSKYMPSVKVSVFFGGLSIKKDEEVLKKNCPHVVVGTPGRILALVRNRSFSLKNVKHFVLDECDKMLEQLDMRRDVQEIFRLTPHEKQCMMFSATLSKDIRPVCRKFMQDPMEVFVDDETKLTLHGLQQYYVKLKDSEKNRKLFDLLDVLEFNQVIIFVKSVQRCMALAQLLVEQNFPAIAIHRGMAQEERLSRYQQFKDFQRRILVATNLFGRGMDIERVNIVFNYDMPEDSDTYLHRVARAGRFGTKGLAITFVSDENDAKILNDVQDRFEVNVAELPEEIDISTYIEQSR
Sequence of UniProt O94905 (O94905 whole entry, looked up): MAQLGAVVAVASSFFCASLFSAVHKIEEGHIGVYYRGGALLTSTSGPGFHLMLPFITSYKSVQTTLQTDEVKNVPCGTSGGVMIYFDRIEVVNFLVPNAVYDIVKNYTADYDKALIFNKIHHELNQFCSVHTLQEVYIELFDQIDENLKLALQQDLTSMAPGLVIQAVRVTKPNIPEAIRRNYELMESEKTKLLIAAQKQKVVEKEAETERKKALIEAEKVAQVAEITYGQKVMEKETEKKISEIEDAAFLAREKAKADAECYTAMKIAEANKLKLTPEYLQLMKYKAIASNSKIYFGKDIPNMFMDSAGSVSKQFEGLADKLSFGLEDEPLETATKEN
Sequence of UniProt Q04637 (Q04637 whole entry, looked up): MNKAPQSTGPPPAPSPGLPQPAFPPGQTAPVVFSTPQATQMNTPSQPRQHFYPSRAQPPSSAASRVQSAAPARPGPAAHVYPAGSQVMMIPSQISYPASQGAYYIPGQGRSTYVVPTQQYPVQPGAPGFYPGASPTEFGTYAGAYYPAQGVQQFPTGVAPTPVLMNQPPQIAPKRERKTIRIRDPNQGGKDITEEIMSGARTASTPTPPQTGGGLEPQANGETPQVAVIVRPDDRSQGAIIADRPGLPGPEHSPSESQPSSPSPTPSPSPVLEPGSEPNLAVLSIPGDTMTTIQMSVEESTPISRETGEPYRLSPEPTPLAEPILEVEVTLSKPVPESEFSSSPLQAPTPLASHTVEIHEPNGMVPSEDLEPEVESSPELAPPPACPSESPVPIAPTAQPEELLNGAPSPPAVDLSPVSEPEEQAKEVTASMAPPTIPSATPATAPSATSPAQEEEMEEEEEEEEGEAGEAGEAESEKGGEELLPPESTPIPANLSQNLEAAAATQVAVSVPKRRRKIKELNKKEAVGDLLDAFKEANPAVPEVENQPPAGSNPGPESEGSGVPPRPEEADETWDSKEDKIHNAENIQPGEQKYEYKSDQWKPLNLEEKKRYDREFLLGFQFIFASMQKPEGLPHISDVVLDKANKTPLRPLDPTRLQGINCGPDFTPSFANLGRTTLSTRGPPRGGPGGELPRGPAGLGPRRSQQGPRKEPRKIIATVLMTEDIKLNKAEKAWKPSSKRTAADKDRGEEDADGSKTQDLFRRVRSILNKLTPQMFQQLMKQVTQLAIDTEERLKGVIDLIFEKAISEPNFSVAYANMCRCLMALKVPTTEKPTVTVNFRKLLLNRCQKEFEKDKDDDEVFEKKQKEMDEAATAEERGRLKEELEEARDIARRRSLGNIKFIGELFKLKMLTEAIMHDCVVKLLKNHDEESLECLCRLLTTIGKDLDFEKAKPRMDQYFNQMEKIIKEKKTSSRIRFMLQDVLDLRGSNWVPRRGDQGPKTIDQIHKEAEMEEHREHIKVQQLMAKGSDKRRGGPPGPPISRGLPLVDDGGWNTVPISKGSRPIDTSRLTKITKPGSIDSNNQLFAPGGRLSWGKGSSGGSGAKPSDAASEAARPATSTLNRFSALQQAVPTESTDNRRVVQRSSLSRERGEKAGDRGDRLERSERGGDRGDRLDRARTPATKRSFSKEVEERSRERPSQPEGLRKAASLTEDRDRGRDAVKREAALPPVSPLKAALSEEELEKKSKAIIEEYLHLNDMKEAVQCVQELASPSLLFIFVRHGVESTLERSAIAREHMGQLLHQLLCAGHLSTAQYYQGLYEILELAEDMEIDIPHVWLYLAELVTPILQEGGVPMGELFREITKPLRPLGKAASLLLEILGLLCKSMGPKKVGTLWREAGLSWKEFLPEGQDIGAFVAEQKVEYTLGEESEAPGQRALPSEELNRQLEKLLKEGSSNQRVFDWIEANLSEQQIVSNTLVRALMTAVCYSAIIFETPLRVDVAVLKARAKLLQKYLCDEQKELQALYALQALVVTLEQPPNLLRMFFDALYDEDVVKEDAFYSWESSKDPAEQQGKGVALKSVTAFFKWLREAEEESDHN
Sequence of UniProt Q9BU89 (Q9BU89 whole entry, looked up): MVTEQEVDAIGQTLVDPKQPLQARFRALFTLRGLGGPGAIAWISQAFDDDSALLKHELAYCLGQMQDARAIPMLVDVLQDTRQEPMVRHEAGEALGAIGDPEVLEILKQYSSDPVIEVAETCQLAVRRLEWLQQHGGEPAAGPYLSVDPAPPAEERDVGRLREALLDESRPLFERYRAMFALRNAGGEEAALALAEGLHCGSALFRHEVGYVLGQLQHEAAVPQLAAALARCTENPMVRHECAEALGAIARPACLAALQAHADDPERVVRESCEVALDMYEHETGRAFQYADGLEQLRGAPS
Sequence of UniProt Q96E09 (Q96E09 whole entry, looked up): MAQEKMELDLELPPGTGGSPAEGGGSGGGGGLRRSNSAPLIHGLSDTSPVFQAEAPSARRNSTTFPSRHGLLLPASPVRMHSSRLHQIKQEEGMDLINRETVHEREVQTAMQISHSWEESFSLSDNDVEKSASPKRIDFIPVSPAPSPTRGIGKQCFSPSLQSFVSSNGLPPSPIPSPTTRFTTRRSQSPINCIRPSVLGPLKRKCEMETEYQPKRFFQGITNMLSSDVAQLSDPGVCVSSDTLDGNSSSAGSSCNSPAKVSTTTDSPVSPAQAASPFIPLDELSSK
Sequence of UniProt P49366 (P49366 whole entry, looked up): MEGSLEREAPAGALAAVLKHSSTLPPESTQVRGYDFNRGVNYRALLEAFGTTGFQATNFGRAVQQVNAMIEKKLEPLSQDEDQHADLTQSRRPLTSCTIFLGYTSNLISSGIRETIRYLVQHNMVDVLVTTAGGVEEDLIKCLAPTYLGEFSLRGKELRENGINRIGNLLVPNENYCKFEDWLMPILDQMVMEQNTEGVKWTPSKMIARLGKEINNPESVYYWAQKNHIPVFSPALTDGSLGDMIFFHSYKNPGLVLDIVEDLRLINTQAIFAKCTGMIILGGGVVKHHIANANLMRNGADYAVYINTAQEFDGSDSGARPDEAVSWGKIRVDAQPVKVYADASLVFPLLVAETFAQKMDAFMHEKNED
Sequence of UniProt Q14689 (Q14689 whole entry, looked up): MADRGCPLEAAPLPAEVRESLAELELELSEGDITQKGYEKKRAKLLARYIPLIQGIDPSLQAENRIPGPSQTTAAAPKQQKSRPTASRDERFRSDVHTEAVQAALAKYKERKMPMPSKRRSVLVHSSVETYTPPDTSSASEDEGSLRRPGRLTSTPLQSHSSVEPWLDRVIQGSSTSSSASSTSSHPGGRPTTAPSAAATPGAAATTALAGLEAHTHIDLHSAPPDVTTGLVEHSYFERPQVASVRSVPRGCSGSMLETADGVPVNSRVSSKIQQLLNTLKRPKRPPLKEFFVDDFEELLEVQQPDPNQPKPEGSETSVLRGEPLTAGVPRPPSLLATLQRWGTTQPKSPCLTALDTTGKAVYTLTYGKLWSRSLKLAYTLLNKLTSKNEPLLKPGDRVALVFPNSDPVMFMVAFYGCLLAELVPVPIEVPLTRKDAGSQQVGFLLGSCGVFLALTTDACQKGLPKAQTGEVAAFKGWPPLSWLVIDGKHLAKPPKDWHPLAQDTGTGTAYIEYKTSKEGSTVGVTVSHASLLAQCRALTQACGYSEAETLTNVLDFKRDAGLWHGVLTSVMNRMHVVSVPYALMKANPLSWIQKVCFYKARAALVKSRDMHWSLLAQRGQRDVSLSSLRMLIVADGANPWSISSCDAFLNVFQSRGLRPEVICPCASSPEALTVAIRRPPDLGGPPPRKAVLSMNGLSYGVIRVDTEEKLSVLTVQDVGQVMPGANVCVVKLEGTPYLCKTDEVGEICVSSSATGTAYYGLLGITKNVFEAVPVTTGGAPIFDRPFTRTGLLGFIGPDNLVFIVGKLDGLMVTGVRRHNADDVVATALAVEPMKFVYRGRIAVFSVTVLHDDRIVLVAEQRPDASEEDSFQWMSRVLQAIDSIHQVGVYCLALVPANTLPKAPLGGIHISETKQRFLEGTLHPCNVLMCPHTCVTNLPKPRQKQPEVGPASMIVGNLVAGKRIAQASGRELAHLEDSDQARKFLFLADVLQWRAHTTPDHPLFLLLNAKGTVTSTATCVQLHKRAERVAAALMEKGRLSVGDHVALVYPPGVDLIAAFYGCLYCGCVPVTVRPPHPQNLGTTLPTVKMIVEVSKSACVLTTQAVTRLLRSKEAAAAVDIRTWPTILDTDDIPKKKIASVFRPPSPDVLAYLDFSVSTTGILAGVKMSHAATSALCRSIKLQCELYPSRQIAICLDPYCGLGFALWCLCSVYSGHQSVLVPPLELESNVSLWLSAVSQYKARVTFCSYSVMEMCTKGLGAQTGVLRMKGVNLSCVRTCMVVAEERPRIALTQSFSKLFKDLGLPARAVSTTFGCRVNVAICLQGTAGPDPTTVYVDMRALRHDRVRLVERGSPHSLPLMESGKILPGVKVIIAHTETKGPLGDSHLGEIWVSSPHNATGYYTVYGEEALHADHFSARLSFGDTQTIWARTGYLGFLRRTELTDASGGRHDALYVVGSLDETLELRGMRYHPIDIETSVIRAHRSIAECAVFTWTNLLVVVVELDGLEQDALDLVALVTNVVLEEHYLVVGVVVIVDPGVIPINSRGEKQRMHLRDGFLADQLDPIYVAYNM

| Target | log2 fold change [1] | log2 fold change (volasertib) | log2 fold change [2] | log2 fold change (epoxomicin) | log2 fold change [3] | log2 fold change [4] | log2 fold change [5] | log2 fold change (rosiglitazone) | log2 fold change [6] | log2 fold change [7] | log2 fold change (saracatinib) | log2 fold change (sotrastaurin) | log2 fold change (alvocidib) | log2 fold change (Tubastatin A) | log2 fold change [8] | log2 fold change (defactinib) | log2 fold change (rucaparib) | log2 fold change [9] | log2 fold change (encorafenib) | log2 fold change [10] |
| --- | --- | --- | --- | --- | --- | --- | --- | --- | --- | --- | --- | --- | --- | --- | --- | --- | --- | --- | --- | --- |
| DHX36 (UniProt Q9H2U1) | 0.11 | 0.059 | 0.002 | -0.032 | -0.009 | 0.032 | -0.032 | -0.015 | 0.086 | -0.027 | -0.014 | 0.021 | 0.122 | 0.048 | -0.041 | 0.171 | 0.187 | 0.03 | 0.095 | 0.011 |
| EIF4G1 isoform 8 (UniProt Q04637) | -0.114 | -0.487 | 0.174 | 0.016 | -0.076 | 0.005 | 0.031 | 0.047 | 0.181 | -0.425 | -0.08 | -0.36 | 0.021 | 0.034 | -0.067 | 0.008 | 0.197 | -0.017 | 0.092 | -0.05 |
| EEA1 (UniProt Q15075) | 0.036 | 0.031 | -0.024 | 0.017 | -0.002 | 0.019 | -0.038 | -0.014 | -0.023 | 0.001 | 0.07 | 0.013 | 0.013 | -0.014 | -0.014 | -0.033 | -0.035 | -0.026 | -0.047 | 0.007 |
| EVC2 (UniProt Q86UK5) | -0.133 | -0.003 | 0.078 | 0.097 | -0.038 | -0.037 | -0.087 | 0.128 | 0.034 | -0.293 | -0.151 | 0.067 | 0.031 | -0.033 | -0.035 | -0.065 | 0.065 | 0.035 | 0.002 | 0.073 |
| DHPS (UniProt P49366) | 0.045 | 0.028 | 0.001 | 0.046 | -0.002 | 0.014 | -0.012 | -0.01 | -0.017 | -0.049 | 0.087 | 0.043 | -0.013 | 0.005 | -0.026 | -0.027 | -0.018 | -0.053 | -0.012 | -0.011 |
| DHRS7B (UniProt Q6IAN0) | -0.079 | -0.147 | -0.043 | -0.106 | 0.004 | 0.059 | -0.002 | 0.021 | -0.122 | 0.538 (active) | -0.003 | 0.148 | -0.18 | -0.019 | 0.051 | -0.067 | 0.029 | 0.071 | -0.008 | -0.016 |
| FAM122A (UniProt Q96E09) | -0.042 | -0.054 | 0.006 | -0.141 | -0.029 | -0.426 (active) | -0.043 | 0.064 | -0.081 | -0.699 (active) | -0.005 | -0.027 | 0 | 0.096 | -0.09 | -0.018 | 0.015 | 0.017 | -0.016 | 0.056 |
| DIP2A (UniProt Q14689) | -0.065 | 0.026 | -0.037 | -0.017 | 0.037 | -0.063 | -0.041 | -0.034 | -0.045 | 0.057 | 0.082 | 0.054 | -0.095 | -0.094 | 0.034 | -0.059 | 0.1 | -0.009 | 0 | 0.077 |
| CUX1 isoform 2 (UniProt Q13948) | -0.055 | -0.188 | 0 | -0.002 | -0.112 | 0.043 | 0.317 | 0.033 | 0.016 | 0.055 | -0.065 | -0.012 | -0.07 | 0.006 | 0.03 | -0.049 | 0.061 | 0.048 | 0.056 | -0.062 |
| CTSL (UniProt P07711) | -0.124 | -0.247 | -0.045 | 0.017 | 0.014 | 0.196 | -0.074 | -0.037 | 0.019 | -0.306 | 0.113 | 0.05 | 0.085 | 0.038 | 0.024 | 0.032 | 0.049 | 0.018 | -0.008 | 0.02 |
| ERLIN2 (UniProt O94905) | 0.06 | -0.057 | 0.054 | -0.034 | -0.031 | 0.01 | -0.051 | -0.01 | 0.096 | 0.008 | -0.044 | -0.097 | 0.034 | 0 | -0.137 | 0.026 | 0.033 | -0.005 | 0.092 | 0.004 |
| DYNC1I2 isoform 5 (UniProt Q13409) | 0.004 | 0.005 | 0.004 | 0.026 | 0.011 | -0.003 | 0.002 | -0.024 | -0.041 | -0.035 | 0.012 | 0.021 | -0.033 | 0.003 | 0.012 | 0.001 | -0.006 | -0.005 | -0.014 | 0.028 |
| DOHH (UniProt Q9BU89) | -0.035 | -0.027 | 0.031 | -0.197 | 0.064 | -0.1 | 0.145 | 0.471 (active) | 0.025 | 0.164 | -0.035 | 0.196 | 0.147 | -0.121 | -0.076 | -0.152 | -0.002 | -0.064 | -0.074 | 0.037 |
| DCAF13 (UniProt Q9NV06) | 0.134 | 0.26 | 0.03 | -0.24 | 0.038 | 0.132 | -0.166 | -0.112 | 0.195 | 0.136 | -0.027 | 0.001 | 0.214 | 0.094 | 0.074 | 0.165 | 0.19 | 0.045 | 0.07 | 0.029 |
| DDX39A (UniProt O00148) | 0.037 | -0.104 | 0.034 | -0.096 | -0.037 | -0.123 | -0.002 | 0.018 | 0.038 | -0.016 | 0.018 | -0.149 | -0.061 | 0.007 | -0.143 | -0.213 | 0.111 | -0.041 | -0.016 | -0.032 |
| DNAH11 (UniProt Q96DT5) | 0.234 | 0.426 | -0.029 | -0.157 | 0.063 | 0.176 | -0.111 | -0.047 | 0.298 | -0.424 | 0.301 | 0.317 | 0.517 | -0.083 | -0.043 | -0.11 | 0.162 | 0.061 | 0.152 | 0.049 |
